Source: PubChem
GASC-1 inh: inhibitors of human GASC-1 (JMJD2C) demethylase. Q9H3R0. GST-JMJD2C(1-420) H3K9me3 demethylation, DELFIA europium. inhibition, % at 2.35 µM. hit rate 0.069% among 330,000. AID 2099;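 active = more than half of a compound's replicate wells show inhibition beyond 50%, single wells judged on their own value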;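 also: signal counts dimethyl H3K9 product captured on neutravidin plate; 0% = median of DMSO wells and 100% = 0.3 times that DMSO median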
GPR7 antag: human neuropeptides B/W receptor 1 antagonism; hit rate 1.1% among 290,000; inhibition, % at 4.4 µM; AID 1861; GPR7-expressing cells, fluorescence antagonist assay; P48145; in the data active = inhibition above about 16%, passing the limit was not always enough;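 also: cells stimulated with the agonist NPW; 0% = agonist with vehicle and 100% = vehicle without agonist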
VLA-4 inh: inhibition in a human VLA-4 binding assay | AID 2557 | inhibition, % (about 7 µM as worked out from the volumes in the protocol) | hit rate 0.2% among 330,000 | P13612 | VLA-4 expressing cells, ligand binding flow cytometry; in the data active = inhibition above about 50%
pCIP destab: p/CIP protein destabilization; F442A p/CIP-EGFP cells, EGFP fluorescence, 16 h; decrease of EGFP signal, % at 10 µM; hit rate 0.01% among 290,000; AID 1984;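 active = EGFP signal decrease of at least 30% at 10 µM or well 3 SD below plate mean, unless failing retest; inactive = the rest, including hits failing retest or dose response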
VLA-4 allo CP: confirmation of allosteric modulators of human VLA-4 integrin; U937 cells, HUTS-21 LIBS mAb binding, flow cytometry; LDV ligand present at threefold Kd; inhibition, % at 6.7 µM; shares compounds with VLA-4 inh; hit rate 2% among 1,300; in the data active = inhibition above about 40%;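 also: 0% = ligand without compound and 100% = no ligand background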
* hit, by the source's call; ? = inconclusive; . = no result given. Rows were chosen to be rich in hits. Some 1.2% of all compounds tested hit in one or more screens of this group.

SMILES | GASC-1 inh | GPR7 antag | VLA-4 inh | pCIP destab | VLA-4 allo CP
COc1cc(NC(=O)Cn2c(=O)n(-c3cccc(C)c3)c(=O)c3c(C)c(C)sc32)cc(OC)c1 | 4 | -5 | 5 | -14 | .
CN(CC(=O)Nc1ccc(F)cc1)C(=O)Cn1c(=O)oc2ccccc21 | 5 | . | 10 | . | .
COc1ccc(NC(C)=O)cc1NC(=O)c1ccc2ccccc2c1 | -1 | -8 | -7 | -2 | .
CCCN(CC(=O)Nc1ccccc1OC)C(=O)CSC(=S)N1CCCC1 | -1 | . | 2 | . | .
COc1ccccc1C(=O)NCCC(=O)NNC(=O)Cn1ccc(C(F)(F)F)n1 | -5 | . | 2 | . | .
COc1ccc(Oc2ccc(-c3ccn[nH]3)cc2)cc1 | 19 | -2 | -5 | -1 | .
Cc1ccc(/C=C(\NC(=O)c2ccc(C)cc2)C(=O)NCCCn2ccnc2)cc1 | -17 | -2 | 0 | -12 | .
Cc1ccc(S(=O)(=O)N(CC(=O)N2CCCCC2)c2cccc(C)c2)cc1 | -1 | -6 | 1 | -8 | .
COc1ccccc1-n1nnnc1SCC(=O)Nc1ccc(C)c(N)c1 | 8 | 5 | 54* | 10 | 3
CSc1ccccc1C(=O)N1CCCCC1 | 23 | -12 | 16 | -4 | .
O=S(=O)(c1ccc(N2CCC(c3ccc(Cl)cc3)=N2)cc1)N(CCO)CCO | 1 | -8 | 6 | -1 | .
CN(CC(=O)Nc1ccc(F)cc1)C(=O)COC(=O)c1ccccc1 | 9 | . | 50* | . | 0
COCCNC(=O)c1ccccc1NC(=O)COc1ccccc1 | 2 | -4 | -2 | 3 | -19
COc1ccc(-c2sc3cc4c(cc3c2-c2ccc(OCCN3CCOCC3)cc2)OCO4)cc1 | -1 | . | 26 | . | 15
COc1ccc(CCN(C)C(=O)Cn2c(=O)oc3ccccc32)cc1OC | -19 | -3 | 10 | -4 | .
Cc1ccc(S(=O)(=O)N2[C@@H](c3ccc(C(C)C)cc3)C(C(=O)O)=C[C@H]2C(C)(C)C)cc1 | . | . | 29 | . | 9
Cc1ccc(C)c(NC(=O)CSc2nc3ccccc3nc2N2CCOCC2)c1 | 0 | -2 | 8 | 5 | .
Cc1ccc(C)c(C(=O)Nc2ccncc2)c1 | -1 | -12 | 11 | -14 | .
COc1cc(OC)cc(-c2sc3ccc(OC)cc3c2-c2ccc(OCCN3CCOCC3)cc2)c1 | . | . | . | . | 6
CC(Oc1cccc(Cl)c1)C(=O)Nc1nc(-c2ccccn2)cs1 (stereo not drawn) | -4 | . | 53* | . | -9
CC(C)NC(=O)COc1nncc2ccccc12 | 17 | -4 | 10 | -12 | .
CCOC(=O)c1cccc(NC(=O)CN(c2ccc(C)cc2)S(=O)(=O)c2c(C)n[nH]c2C)c1 | 3 | -3 | 57* | 7 | -7
CCn1cc(C(=O)NCC(OC)OC)c(=O)c2cc(S(=O)(=O)N3CCC(C)CC3)ccc21 | 0 | -12 | 8 | -8 | .
CCN(CC)S(=O)(=O)c1ccc(NC(=O)Cn2c(=O)oc3ccccc32)cc1 | -13 | 9 | 7 | 3 | 4
CSCC[C@H](NC(=O)CCNC(C)=O)c1nc2ccccc2[nH]1 | 63 | 2 | 3 | 5 | .
SMILES | GASC-1 inh | GPR7 antag | VLA-4 inh | pCIP destab | VLA-4 allo CP
CC(C)(C)[C@H]1C=C(C(=O)Nc2ccccc2)O[C@@H](OCCCCO)C1 | -8 | . | 21 | . | 7
Cc1c(S(=O)(=O)Nc2ccc(Oc3ccccc3)cc2)c(=O)n(C)c(=O)n1C | 2 | -20 | 2 | -14 | .
C=CCn1c(SCC(=O)Nc2nc(C)cs2)nnc1C(C)NC(=O)c1ccccc1Cl (stereo not drawn) | -13 | -12 | 54* | -16 | 2
Cc1ccc(C(=O)O)cc1N1C(=O)c2cccc3c([N+](=O)[O-])ccc(c23)C1=O | -6 | -13 | -1 | -28 | .
Cc1cc(C(=O)Nc2ccc(Cl)c(S(=O)(=O)N3CCOCC3)c2)c2ccccc2n1 | 5 | . | 0 | . | .
COc1ccc(NC(=O)CCNS(=O)(=O)c2cccc3nsnc23)c(OC)c1 | 2 | -4 | 0 | -4 | .
COc1ccc(CCNC(=O)Cn2c(=O)oc3ccccc32)cc1OC | 4 | -5 | 0 | -5 | -12
Cc1ccsc1C1C(C#N)=C(N)Oc2n[nH]c(C)c21 (stereo not drawn) | -6 | -6 | 16 | -1 | .
CCc1ccccc1NC(=O)C1CCCN(c2nccc(C)n2)C1 (stereo not drawn) | 6 | -14 | 47 | -8 | .
CCCCNC(=O)Cn1c(=O)oc2cc(S(=O)(=O)N3CC(C)CC(C)C3)ccc21 (stereo not drawn) | 0 | -5 | -10 | 3 | -4
Cc1cccc(NC(=O)Cn2c(=O)oc3ccccc32)c1C | 14 | -16 | -20 | 6 | -4
CN(C)c1ccc(C(=O)OCC(=O)Nc2ccc(S(N)(=O)=O)cc2)cc1 | 8 | 6 | 1 | -1 | 2
Cc1ccc(CNC(=O)[C@H](C)NC(=O)C2CCN(C(=O)[C@@H]3CCCN3C(=O)OC(C)(C)C)CC2)cc1 | ? | -3 | -18 | -5 | .
CCCOc1ncnc2c1[nH]c1ccc(OC)cc12 | 3 | 6 | 4 | 10 | 6
